# Only some compounds are listed: those with a hit (about 7.8% of all), similar ones and a draw of the others.
# Lassa entry inh = Lassa virus entry inhibition. 1.2% of 300,000 active. Potency, µM (titrated, usually from 37.9 µM), for inactives: top-dose activity change, negative = inhibition, actives largely listed as inhibitors. Lassa virus pseudotype entry inhibition, cell reporter; calls by dose curve; tested in HEK293 cells; also: potency is read from the fitted curve at half-maximal effect; nearly all actives have a fitted effect of over 50% in size
# VACV mCherry inh = inhibitors of vaccinia virus infection (mCherry reporter signal); Vaccinia virus mCherry reporter infection, fluorescence; Potency, µM (series often up to 36.5 µM), without a hit: at the top dose activity change, negative = inhibition, most hits filed as inhibitors; 0.63% of 310,000 active; AID 720579; calls by dose curve; tested in A549 cells; also: potency is read from the fitted curve at half-maximal effect; nearly all actives have a fitted effect of over 35% in size
# HCMV antiviral = inhibitors of human cytomegalovirus; 4.5% of 410,000 active; activity change, negative = inhibition, % at 57.5 µM; HFF cells, HCMV-luciferase reporter, 72 h; stronger effect = lower value; in the data active = activity change below about -60%; inconclusive = no clear call, values can overlap the other calls; inactive = above about -39%
#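 Human foreskin fibroblasts infected with luciferase-reporter HCMV at MOI 1 PFU/cell, compounds at two doses. Luciferase measured 72 h post infection; normalized to buffer-only basal and Salinomycin (10uM) controls.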
# VACV Venus inh = vaccinia inhibition (Venus reporter). 0.46% of 330,000 active. Potency, µM (series often up to 36.5 µM), for inactives: at the highest dose activity change, negative = inhibition, most hits filed as inhibitors. Vaccinia virus Venus reporter expression, fluorescence. AID 720580; calls by dose curve; tested in A549 cells; also: potency is read from the fitted curve at half-maximal effect; nearly all actives have a fitted effect of over 30% in size
# HCV inh = inhibitors of hepatitis C virus infection; 3.4% of 340,000 active; Huh7.5.1 HCVcc-Cre infection, luciferase reporter, 44 h; AID 651820; Potency, µM (doses to about 41.8 µM), for inactives: at the top dose activity change, negative = inhibition, usual class: inhibitors; active = well fitted inhibition curve with a large enough effect; inconclusive = small, poorly fitted or top-dose-only effect, or another doubt; inactive = no such curve, though single readings can be large or run the other way; also: potency is read from the fitted curve at half-maximal effect
#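 Infectious HCV cell culture screen: compound-treated cells (1,000/well, pre-plated 4 h) are infected with HCVcc-Cre at roughly 0.5 moi and grown 44 h. Infection is quantified by luciferase signal after 15 min substrate incubation at room temperature.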
# Marburg entry inh = blocks Marburg virus binding to or entry into cells | Marburg virus pseudotyped entry inhibition, cell reporter | Potency, µM (top dose mostly 37.8 µM), for inactives: at the highest dose activity change, negative = inhibition, most hits filed as inhibitors | 1.8% of 300,000 active | AID 540276; calls by dose curve; tested in HEK293 cells; also: potency is read from the fitted curve at half-maximal effect
# Starred values were filed as active, the others as inactive; i = inactive; ? = inconclusive; . = no result shown; ! = not confirmed by another sample; [ ] = dose if it differs, or a comment. % is scaled to controls: 0 for no effect and ±100 for the full control effect.
SMILES,Lassa entry inh,VACV mCherry inh,HCMV antiviral,VACV Venus inh,HCV inh,Marburg entry inh
COc1cc(-c2cnc3c(NC=O)cc(-c4ccccc4)cn23)cc(OC)c1OC,.,-23%,?,?,.,.
COc1cccc(/C=N\n2c(C)nnc2C)c1OC,-2%,-18%,-7,2%,11%,?
CCOc1ccccc1NC(=O)c1ccccc1-c1nc(-c2ccccc2OC)no1,?,.,30,-18%,11µM*,?
CCS(=O)(=O)c1cccc(C(=O)N2CCN(c3nc4c(C)ccc(Cl)c4s3)CC2)c1,?,-9%[7.34 µM],?,-16%[7.34 µM],.,.
O=C(Nc1ccc2nc(-c3ccco3)c(-c3ccco3)nc2c1)N1CCCCCC1,-10%,i,.,-1%,2.8µM*,-17%
Cc1ccccc1OCC(=O)Nc1ccc(C)c(S(=O)(=O)N2CCCCCC2)c1,?,?,-17,-21%,?,?
COCCNC(=O)c1cccc(Nc2nc3ccccc3n3nnnc23)c1,-6%[46.1 µM],-19%,0,-17%,.,.
CCOc1ccc(C(=O)NCCc2sc(-c3cccc(F)c3)nc2C)cc1OCC,-24%[46.1 µM],4%,-10,2%,.,.
NS(=O)(=O)c1ccc(CCNC(=O)CSc2ccc(Cl)cc2Cl)cc1,-15%,-7%,?,-17%,11%,-1%[46.1 µM]
CC(=O)NC(c1cc(Cl)c2cccnc2c1O)C(C)C (stereo not drawn),.,.,-98*,.,.,.
Nc1ccc(C(=O)n2c3ccccc3c3ccccc32)cc1,?,.,-79*,?,?,4µM*
Cc1cccc(NC(=O)c2cc(S(=O)(=O)c3ccccc3)ccc2Cl)c1,?,.,-107*,?,7.9µM*,?
Cc1oc(-c2ccc(Cl)cc2)nc1CN1CCCC(C(=O)N2CCN(C(=O)c3ccco3)CC2)C1 (stereo not drawn),.,?,-39,?,2µM*,-10%
CCOc1c(Br)cc(C2CC(=O)Nc3cc4c(cc32)OCO4)cc1OC (stereo not drawn),?,-27%[7.34 µM],11,-20%[7.34 µM],.,?
COc1cccc(NC(=O)CCNS(=O)(=O)c2ccc3c(c2)CC(C)N3C(=O)C2CC2)c1 (stereo not drawn),.,i[7.34 µM],-71*,0%[7.34 µM],3%,.
O=c1[nH]c(/C=C2\C=Nc3ccccc32)c(O)n1Cc1ccccc1F,.,?,-31,?,4.5µM*,?
Cc1cccc(C(=O)OCC(=O)NC2CCCCCCC2)c1,.,.,-64*,.,-7%,.
C/C(=N\NC(=O)COc1ccc(C(C)(C)C)cc1)c1ccccc1,-5%,-7%,7,1%,-23%,-4%[46.1 µM]
COc1cccc(CSc2nnc(-c3ccncc3)n2N)c1,?,-5%,-69*,-4%,-2%,?
C=CCOC(=O)C1=C(C)OC(N)=C(C#N)[C@H]1c1ccoc1,.,.,.,.,.,6%
COc1ccc(NC(=O)C2CCC(C(C)(C)C)CC2)cc1S(=O)(=O)N1CCCCC1 (stereo not drawn),?,-19%,-86*,?,-29%,11µM*
Nc1nc(NCc2ccco2)nc(N2CCOCC2)c1[N+](=O)[O-],-2%,-21%,2,-8%,-22%,-14%
Cc1ccccc1C(=O)Nc1cccc(C(=O)OCc2cc(=O)n3ccsc3n2)c1,-6%[46.1 µM],-19%,4,-10%,.,.
COc1cc(NC(=O)COC(=O)/C=C/c2ccccc2Cl)cc(OC)c1,?,-17%,-103*,-1%,-27%,15%
CN(C)CCOc1ccc2c(c1)C(=O)C(=Cc1ncc([N+](=O)[O-])n1C)C2,.,?,-98*,?,.,.
SMILES,Lassa entry inh,VACV mCherry inh,HCMV antiviral,VACV Venus inh,HCV inh,Marburg entry inh
CC(=O)Nc1ccc(NC(=O)C(Cc2ccccc2)N2Cc3ccccc3C2=O)cc1 (stereo not drawn),-20%[46.1 µM],i,-26,-12%,.,.
O=C(NCC1CCN(Cc2ccc(F)cc2)CC1)C1CCCN(c2ncnc3c2nc2n3CCCCC2)C1 (stereo not drawn),.,.,-61*,.,?,.
O=C(CCn1cnc2ccccc2c1=O)NCc1ccccc1,5%[46.1 µM],-4%,7,-5%,.,.
CCN(CCCNC(=O)CSc1cc(=O)n(CC)c2ccccc12)c1ccccc1,-16%[46.1 µM],-15%,1,-8%,.,?
Cc1cc(C)c2oc(C(=O)Nc3nc4ccc(Cl)cc4s3)cc(=O)c2c1,3%[46.1 µM],2%,8,1%,.,-5%[46.1 µM]
CCSc1ccccc1C(=O)N1CCN(c2ccccc2F)CC1,3%,.,-103*,.,6%,-21%
Fc1ccc(C(c2nnnn2Cc2cccs2)N2CCN(C3CCCCC3)CC2)cc1 (stereo not drawn),-17%,-29%,40,-21%,?,22µM*!
O=C(O)CCC(=O)Nc1nnc(C(F)(F)F)s1,-3%,.,-14,?,0%,8%[46.1 µM]
CC(=O)N1c2ccc(S(=O)(=O)N3CCC(C(=O)Nc4cccc(F)c4)CC3)cc2CC1C (stereo not drawn),4%[46.1 µM],-14%,-61*,-17%,?,-2%[46.1 µM]
COc1ccc(CN(C)C(=O)c2ccc(Oc3ccccc3)cc2)cc1F,?,-22%,10,-11%,-23%,?
N#Cc1ccccc1NC(=O)CSc1ncn[nH]1,17%[46.1 µM],-3%,-21,6%,.,.
CCN1C(C(=O)c2ccccc2)=C(OC(=O)c2ccccc2OC)c2ccccc2S1(=O)=O,?,?,-73*,?,.,-24%[46.1 µM]
CCc1cc(=O)oc2cc(C)cc(OC(C)C(=O)NC3CCN(Cc4ccccc4)CC3)c12 (stereo not drawn),-23%[46.1 µM],-8%,-10,-12%,13µM*,?
Cc1ccc(-c2nn(-c3ccc(F)cc3)c3c2cnc2cc(F)c(F)cc23)cc1,-5%[46.1 µM],8%,-3,-2%,.,4%[46.1 µM]
COC(CNC(=O)c1ccc2nc(-c3ccccc3)c(-c3ccccc3)nc2c1)OC,?,-3%,6,-9%,10µM*,?
C=CCn1c(=O)c2ccccc2n2nnc(C(=O)OCC)c12,20%,i,-63*,-10%,16%,11%
CC(=O)NC(c1ccc(C)cc1)c1cc(Cl)c2cccnc2c1O (stereo not drawn),?,?,-102*,?,5.6µM*,2.8µM*
CC1CCCCN1S(=O)(=O)c1ccc(C(=O)Nc2nnc(-c3ccncc3)o2)cc1 (stereo not drawn),?,-19%,-71*,-18%,-18%,?
COC(=O)[C@@H]1CCCN1Cc1ccc2c(c1)CN(Cc1ccc3c(c1)CCCN3C)CCO2,.,-15%,.,0%,.,.
COc1ccc(-c2cccc(NC(=O)c3ccc4c(c3)OCO4)c2)nn1,-9%,-22%,-20,-13%,16µM*,?
CC(C)OCCCNC(=O)c1c2c(nc3ccccc13)C(=O)N(C1CCCCC1)C2,10%[46.1 µM],-13%,4,-18%,.,.

# Screening results deposited in PubChem BioAssay by National Center for Advancing Translational Sciences (NCATS).
